# Source: PubChem BioAssay (Fisher Drug Discovery Resource Center)
# hcGAS inh = Primary biochemical luminescence assay for human cyclic GMP-AMP synthase inhibitors. Q8N884. recombinant h-cGAS, ATP depletion, Kinase-Glo luminescence. inhibition, % at 12.5 µM. 0.081% of 290,000 active. AID 1259398, 2018;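 also: 0% = vehicle reaction and 100% = reaction without DNA for no activity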
# Target sequence (Q8N884 whole entry, looked up): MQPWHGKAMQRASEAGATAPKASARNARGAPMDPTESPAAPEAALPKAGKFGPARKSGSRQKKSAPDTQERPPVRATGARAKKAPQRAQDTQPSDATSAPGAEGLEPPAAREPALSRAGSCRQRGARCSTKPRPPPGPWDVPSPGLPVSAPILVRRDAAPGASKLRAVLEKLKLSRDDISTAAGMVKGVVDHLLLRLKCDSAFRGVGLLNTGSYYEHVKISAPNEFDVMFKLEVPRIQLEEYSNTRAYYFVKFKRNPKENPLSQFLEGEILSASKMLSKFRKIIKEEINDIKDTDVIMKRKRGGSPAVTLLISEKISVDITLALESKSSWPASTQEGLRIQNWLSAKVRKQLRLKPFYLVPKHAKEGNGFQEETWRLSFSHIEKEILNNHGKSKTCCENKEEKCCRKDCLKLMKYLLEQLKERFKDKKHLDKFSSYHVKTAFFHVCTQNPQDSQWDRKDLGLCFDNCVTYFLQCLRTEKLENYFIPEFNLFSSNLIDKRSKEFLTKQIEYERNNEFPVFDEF
# mcGAS inh = cyclic GMP-AMP synthase inhibitors, mouse, primary biochemical chemiluminescence; recombinant cGAS, Kinase-Glo ATP depletion luminescence; Q8C6L5; inhibition, % at 12.5 µM; 0.15% of 160,000 active;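 also: 0% = negative control wells and 100% = reference inhibitor with no enzyme activity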
# NPYLR7 ag = agonists of mosquito NPYLR7 receptor, primary screen, cell-based, Aedes aegypti, calcium fluorescence, mosquito biting behavior | Aedes aegypti neuropeptide Y-like receptor 7 (NPYLR7) | 0.15% of 270,000 active | activation, % at 10 µM | AID 1259423, 2018 | HEK293T NPYLR7/Galpha15, GCaMP6s calcium fluorescence; in the data active = activation above about 40%;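 also: 0% = vehicle and 100% = reference agonist at the receptor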
# The depositor's hits bear a star; . = not tested or not shown; + = active, no number; ! = repeats disagree. Sampled rows, rich in hits. Any-hit rate of the full collection: about 0.28%. Rule as the data show it, unless noted: active = inhibition above about 40%; inactive = the rest.
SMILES,hcGAS inh,mcGAS inh,NPYLR7 ag
CCOC(=O)Cc1c(C)nc2ncnn2c1N1CCN(C/C=C/c2ccccc2)CC1,-3.2,-5.1,18.1
CN1C[C@H]2CNC[C@@]2(C(=O)NCCCn2nccc2C2CC2)C1,-8.1,-4.8,.
NC(=O)c1c(SCC(=O)c2ccc(F)cc2)sc2c(O)cc(=O)[nH]c12,0.0,-1.5,0.5
CC(=O)NCCc1ccc(O)c(O)c1,-6.5,-0.7,87.5*
CCOC(=O)CCC(=O)N(CC(=O)N1CCc2sccc2C1c1ccc(C(C)(C)C)cc1)C1CC1 (configuration not stated),-9.6,-5.8,1.4
O=C(CCC1CCCN(Cc2cccc3c2oc2ccccc23)C1)N1CCOCC1 (configuration not stated),-6.4,.,6.7
O=c1nc2n3ccc(-c4ccncc4)cc3ncc-2s1,-2.1,-2.2,55.1*
CC1(C)CC(c2nccn2CCOc2ccccc2)CCO1 (configuration not stated),-5.4,.,2.4
Cc1cc(O)c(CN2CCN(CCO)CC2)c2c1C(=O)/C(=C/c1ccco1)O2,-2.2,-10.2,28.0
C[C@H]1C(=O)N(CC(=O)Nc2ccc3ncsc3c2)C[C@@H]2N(CC3CC3)CCC(=O)N21,-2.0,-3.0,-1.7
O=C(O)CCC(=O)c1cccs1,47.9*,-6.6,0.5
O=c1[nH]c(SCCO)nc2sc3c(c12)CCCC3,-1.0,-5.5,40.4*
O=C1c2ccccc2C(=O)c2c(O)c(O)cc(O)c21,-24.4,5.5,-2.5
O=C(O)Cc1cc(I)c(Oc2cc(I)c(O)c(I)c2)c(I)c1,68.5*,93.9*,.
O=C(O)CCc1cccs1,-3.0,.,0.6
O=C(Nc1ccc(Cl)cn1)c1ccc(Cn2cc(Br)c([N+](=O)[O-])n2)cc1,2.8,.,0.6
CCCNC(=O)NCC(=O)N(C)Cc1ccc(Br)cc1,-5.0,.,0.5
N#CC1C(=N)Oc2cc(O)ccc2C1c1ccncc1 (configuration not stated),-7.9,-1.4,85.0*
CCOCCOc1nc(-c2ccccc2C)n(-c2ccc(NC(=O)CCCCl)cc2)n1,1.9,0.4,-0.9
COc1ccc(-c2nnc(C[C@@H]3C[C@@H](C(C)C)[C@H](CNc4ccccn4)C=C3C)o2)cc1,-3.8,-4.3,-10.1
CCCS(=O)(=O)N1CCN=C1SCc1ccccc1C,-13.2,-9.5,44.4*
CC(C)(C)C(NCn1nc2ccccn2c1=S)c1cccs1 (configuration not stated),-4.4,-6.7,7.7
O=C1N=c2ccccc2=C1c1sc(=O)[nH]c1O,6.1,63.3*,-8.2
COc1ccc(C(=O)COc2ccc(-c3noc(C(C)C)n3)cc2)cc1,+,.,6.9
COc1cc(/C=N\n2nnnc2N)ccc1OCC(N)=O,-4.7,.,0.6
SMILES,hcGAS inh,mcGAS inh,NPYLR7 ag
NC(=NCCC[C@H](N)C(=O)O)NO,-2.9,57.7*,-0.5
O=C(O)c1ccc2c(c1)n(CCN1CCCC1)c(=O)n2Cc1ccc(F)cc1,-4.7,.,.
COc1ccc(C2C(C(N)=O)=C(C)Nc3ncnn32)cc1 (configuration not stated),-9.0,-4.6,-1.3
C=CCNC(CC(=O)Nc1ccc(OC(F)F)cc1)C(=O)O (configuration not stated),-6.6,-9.3,22.0
Cc1ccccc1CSc1nc(=O)n2cccc(C)c2n1,-12.1,.,5.2
O=C(CN1CCCCCC1)NCCn1nnc2ccccc21,1.9,.,7.6
O=C(O)CCN1C(=O)/C(=C/c2ccc(O)cc2)SC1=S,-4.2,-0.5,92.2*
COc1cccc2c1C(=O)c1ccccc1C2=O,1.5,-3.0,-3.9
CC(C)(C)c1ccc(/C=C2\SC(=S)NC2=O)cc1,6.5,-1.1,-10.9
CCOC(=O)C1C2C=CC3(CN(CC(C)C)C(=O)C13)O2 (configuration not stated),-7.9,.,-0.6
COc1ccc(-c2cc3c(cn2)nc(NCc2ccccc2)n3C)c(C)c1,-1.7,-5.3,-2.4
NC(=O)C1CCN(c2ncnc3nc[nH]c23)CC1,-3.8,.,2.7
Cc1ccc(-c2nc3cc(C)ccn3c2NC(=O)CCC2CCCC2)cc1,1.6,-2.9,-1.2
CSc1ccc(C2CC(c3ccc(Cl)cc3)=Nc3ncnn32)cc1 (configuration not stated),-10.6,.,92.4*
CCOc1ccc(-c2cc(-c3nc(-c4ccccn4)no3)[nH]n2)cc1,-6.9,-9.1,7.4
Cc1cc(Sc2nc(C)c(CC(N)=O)s2)nc(C)n1,-7.6,-16.0,17.3
Oc1ccc(N=Nc2nn[nH]n2)c(O)c1,30.7,.,-0.1
CC(=O)Nc1nc(COc2ccc(C)cn2)cs1,4.1,.,-7.7
COc1ccc(CCNC(=O)c2ccccc2N2CCC(NC(=O)c3ccco3)CC2)cc1OC,-2.8,78.0*,-5.3
Cc1cn2c3c(=O)n(Cc4cccc(Cl)c4)c(=O)n(C)c3nc2n1CC1CCCO1 (configuration not stated),-4.4,.,-2.3
O=C(C1CC=CCC1)N1CCc2onc(-c3ccc(C(F)(F)F)cc3)c2C1 (configuration not stated),-6.5,-17.4,10.6
CC(C)N(Cc1nccn1Cc1cccc(F)c1)C(=O)c1ccco1,-11.2,-6.7,21.0
CCOc1ccc(CN(C(=O)c2ccc(CO)cc2)C2CC2)cc1,-9.1,.,-4.3
Cc1cc(O)c(CN2CCN(CCO)CC2)c2c1C(=O)/C(=C/c1cc3ccccc3o1)O2,-3.7,-5.7,79.8*
N#Cc1c(C(F)(F)F)cc(=O)n2c1[nH]c1ccccc12,46.0*,.,-3.2
SMILES,hcGAS inh,mcGAS inh,NPYLR7 ag
N#CC1C(=N)Oc2cc(O)ccc2C1c1ccccc1I (configuration not stated),4.0,1.9,82.2*
CCn1cc(-c2n[nH]c(=O)n2-c2c(C)noc2C)c(C)n1,-5.5,.,1.3
COc1cc(/C=C2\C(=O)N(c3ccc(Cl)c(C(=O)O)c3)N=C2C)cc([N+](=O)[O-])c1O,-2.9,26.1,2.5
CCN1CCN(C(=O)c2ccccc2N2CCC(NC(=O)C3CCCC3)CC2)CC1,-0.7,.,8.2
N#CC(C#N)=C1C=C2C=C(N3CCCC3)CCC2CC1 (configuration not stated),-10.3,-8.4,90.0*
CCN1CCN(Cc2c(O)cc(C)c3c2O/C(=C\c2ccco2)C3=O)CC1,-1.1,-5.7,64.9*
O=C1/C(=C/c2cccc(Br)c2)Oc2c1ccc(O)c2CN1CCN(CCO)CC1,6.1,10.3,52.1*
S=c1[nH]nc(-c2sc3ccccc3c2Cl)o1,50.5*!,47.2*,0.3
Cc1nn(C2CCS(=O)(=O)C2)c2nc(-c3ccccc3)cc(C(=O)NC3CCCCCC3)c12 (configuration not stated),3.3,2.1,5.6
